Laboratory results from PubChem BioAssay (EPA / NIEHS).
The source made the active and inactive calls. Rule for the calls: active = hit-call score of the fitted dose curve at least 0.9, where 1 is the maximum; inactive = score below 0.9.

Key:
Conditions in all cases: mRNA level, 48 h; actives raise or lower the signal
[1] = read-out: Phosphatase and tensin (PTEN), PTEN (gene 5728); test: LTEA_HepaRG_PTEN: Life Technologies and Expression Analysis (LTEA) Assay for Phosphatase and tensin (PTEN) using HepaRG (AID 2283523)
In short: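 Expression of PTEN is quantified in the human liver line HepaRG following two days of dosing (top concentration 100 uM, half-log dilutions, 0.5% DMSO). Values derive from bidirectional curve fitting relative to DMSO controls.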

[2] = read-out: solute carrier (SLC22A1), SLC22A1 (gene 6580); test: LTEA_HepaRG_SLC22A1: Life Technologies and Expression Analysis (LTEA) Assay for solute carrier (SLC22A1) using HepaRG (AID 2283524)
In short: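 Transcript induction or suppression of SLC22A1 in human HepaRG cultures is scored after 48 h chemical treatment, with DMSO (0.5%) as baseline for bidirectional fitting. Concentrations span eight half-log points topping at 100 uM.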

[3] = read-out: Pyruvate Dehydrogenase Kinase 4 (PDK4), PDK4 (gene 5166); test: LTEA_HepaRG_PDK4: Life Technologies and Expression Analysis (LTEA) Assay for Pyruvate Dehydrogenase Kinase 4 (PDK4) using HepaRG (AID 2283525)
In short: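 Eight-point, half-log concentration series (max 100 uM, 0.5% DMSO) applied to differentiated HepaRG cells for 48 h in duplicate. Endpoint: PDK4 mRNA induction or repression by qRT-PCR against DMSO baseline.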

[4] = read-out: NAD(P)H dehydrogenase [quinone] 1 (NQO1), NQO1 (gene 1728); test: LTEA_HepaRG_NQO1: Life Technologies and Expression Analysis (LTEA) Assay for NAD(P)H dehydrogenase [quinone] 1 (NQO1) using HepaRG (AID 2283526)
In short: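 Transcript induction or suppression is quantified by qRT-PCR in human HepaRG liver cells dosed for 48 hours. Eight half-log concentrations topping at 100 uM are used, with 0.5% DMSO as vehicle and baseline.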

[5] = read-out: Nuclear factor erythroid 2-related factor 2 (Homo sapiens) (UniProt Q16236); test: LTEA_HepaRG_NFE2L2: Life Technologies and Expression Analysis (LTEA) Assay for Nuclear factor erythroid 2-related factor 2 (NFE2L2) Transcription Factor using HepaRG (AID 2283527)
In short: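 Human liver HepaRG line treated in duplicate for 48 h with an eight-point series topping at 100 uM. Gene expression of NFE2L2 by qRT-PCR, bidirectionally fitted against the vehicle control.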

[6] = read-out: succinate dehydrogenase complex iron sulfur subunit B (SDHB), SDHB (gene 6390); test: LTEA_HepaRG_SDHB: Life Technologies and Expression Analysis (LTEA) Assay for succinate dehydrogenase complex iron sulfur subunit B (SDHB) using HepaRG (AID 2283528)
In short: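 Readout is SDHB transcript level by qRT-PCR, normalised to three housekeeping genes and fitted bidirectionally against 0.5% DMSO vehicle. Human HepaRG cells were treated for 48 h at up to 100 uM.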

[7] = read-out: Signal transducer and activator of transcription 3 (Homo sapiens) (UniProt P40763); test: LTEA_HepaRG_STAT3: Life Technologies and Expression Analysis (LTEA) Assay for Signal transducer and activator of transcription (STAT3) using HepaRG (AID 2283529)
In short: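 In this transcriptional endpoint, HepaRG cultures receive test chemicals at up to 100 uM for 48 h, tested in duplicate. STAT3 mRNA is normalized to ACTB, GAPDH and POLR2A.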

[8] = read-out: solute carrier (SLCO1B1), SLCO1B1 (gene 10599); test: LTEA_HepaRG_SLCO1B1: Life Technologies and Expression Analysis (LTEA) Assay for solute carrier (SLCO1B1) using HepaRG (AID 2283530)
In short: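 Differentiated human HepaRG cells were exposed for 48 h in serum-free induction medium to eight half-log concentrations, top 100 uM, in 0.5% DMSO. SLCO1B1 mRNA was measured by qRT-PCR, normalized to ACTB, GAPDH and POLR2A, and fitted bidirectionally against DMSO.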

[9] = read-out: sulfotransferase 2A1 (SULT2A1), SULT2A1 (gene 6822); test: LTEA_HepaRG_SULT2A1: Life Technologies and Expression Analysis (LTEA) Assay for sulfotransferase 2A1 (SULT2A1) using HepaRG (AID 2283531)
In short: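 HepaRG human liver cells, 48 h exposure in serum-free induction medium to 8 half-log concentrations topping at 100 µM (0.5% DMSO), duplicate wells. SULT2A1 mRNA measured by TaqMan qRT-PCR, normalized to ACTB/GAPDH/POLR2A; bidirectional fit against DMSO.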

[10] = read-out: Transforming Growth Factor (TGFA), TGFA (gene 7039); test: LTEA_HepaRG_TGFA: Life Technologies and Expression Analysis (LTEA) Assay for Transforming Growth Factor (TGFA) using HepaRG (AID 2283532)
In short: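 Gene expression of TGFA was quantified by qRT-PCR after human HepaRG cells were treated for 48 h with test chemicals (eight concentrations, highest 100 uM, 0.5% DMSO). Activity in either direction was fitted relative to DMSO.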

Measured: AC50

Nuclear factor erythroid 2-related factor 2 (Homo sapiens), sequence (Q16236 whole entry, looked up): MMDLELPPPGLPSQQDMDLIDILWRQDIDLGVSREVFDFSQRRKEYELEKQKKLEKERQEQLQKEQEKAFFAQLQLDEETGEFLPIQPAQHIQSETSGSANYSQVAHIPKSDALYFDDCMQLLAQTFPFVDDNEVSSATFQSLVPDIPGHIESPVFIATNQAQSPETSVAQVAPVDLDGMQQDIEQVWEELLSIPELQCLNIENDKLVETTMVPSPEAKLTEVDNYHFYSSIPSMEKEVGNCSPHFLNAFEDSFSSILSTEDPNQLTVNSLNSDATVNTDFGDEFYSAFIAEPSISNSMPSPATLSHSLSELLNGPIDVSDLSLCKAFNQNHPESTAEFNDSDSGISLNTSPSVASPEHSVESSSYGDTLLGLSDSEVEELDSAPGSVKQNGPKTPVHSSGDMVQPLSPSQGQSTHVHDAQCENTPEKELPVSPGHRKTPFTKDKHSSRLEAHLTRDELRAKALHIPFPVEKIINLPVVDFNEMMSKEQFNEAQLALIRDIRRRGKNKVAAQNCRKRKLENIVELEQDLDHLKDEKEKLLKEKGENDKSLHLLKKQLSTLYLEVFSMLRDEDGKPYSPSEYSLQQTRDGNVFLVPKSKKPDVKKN
Signal transducer and activator of transcription 3 (Homo sapiens), sequence (P40763 whole entry, looked up): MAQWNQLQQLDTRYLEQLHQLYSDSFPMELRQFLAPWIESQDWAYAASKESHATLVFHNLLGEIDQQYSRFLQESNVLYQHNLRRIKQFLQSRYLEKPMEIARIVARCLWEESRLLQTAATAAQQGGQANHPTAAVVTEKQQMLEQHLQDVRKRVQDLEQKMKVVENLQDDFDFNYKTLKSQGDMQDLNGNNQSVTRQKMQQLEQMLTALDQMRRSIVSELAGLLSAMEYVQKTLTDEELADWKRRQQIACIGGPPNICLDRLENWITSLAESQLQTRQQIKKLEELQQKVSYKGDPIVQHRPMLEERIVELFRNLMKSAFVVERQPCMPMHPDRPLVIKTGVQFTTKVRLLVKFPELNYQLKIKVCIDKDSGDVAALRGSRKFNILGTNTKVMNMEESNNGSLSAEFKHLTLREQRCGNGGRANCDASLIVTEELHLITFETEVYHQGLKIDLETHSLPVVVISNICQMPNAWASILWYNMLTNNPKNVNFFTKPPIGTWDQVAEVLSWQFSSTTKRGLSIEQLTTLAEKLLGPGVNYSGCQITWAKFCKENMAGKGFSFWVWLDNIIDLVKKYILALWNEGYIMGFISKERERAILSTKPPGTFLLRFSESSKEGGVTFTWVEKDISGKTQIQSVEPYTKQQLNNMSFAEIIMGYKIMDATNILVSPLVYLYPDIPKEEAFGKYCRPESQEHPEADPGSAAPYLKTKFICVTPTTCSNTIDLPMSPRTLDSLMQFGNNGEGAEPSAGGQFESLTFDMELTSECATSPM

CCOP(=S)(OCC)OC(Cl)C(Cl)(Cl)Cl (stereo not given)
inactive: all assays above

C=C(C)[C@H]1Cc2c(ccc3c2O[C@@H]2COc4cc(OC)c(OC)cc4[C@@H]2C3=O)O1
active: [2] 1.95 µM | [3] 13.2 µM | [5] 7.62 µM | [6] 0.358 µM | [8] 12.3 µM | [9] 13.2 µM | [10] 7.78 µM
inactive: [1] | [4] | [7]

CC(=NC#N)N(C)Cc1ccc(Cl)nc1
inactive: all assays above

CNC(=O)ON=C(SC)C(=O)N(C)C
inactive: all assays above

CCOP(=S)(Oc1cnc(C(C)(C)C)nc1)OC(C)C (stereo not given)
active: [3] 1.35 µM
inactive: all other assays above

COP(=O)(OC)C(O)C(Cl)(Cl)Cl (stereo not given)
inactive: all assays above

Nc1c(Cl)cc([N+](=O)[O-])cc1Cl
inactive: [4] | [5] | [10]
active: [1] 4.24 µM | [2] 60.8 µM | [3] 50 µM | [6] 50 µM | [7] 25 µM | [8] 50 µM | [9] 50 µM

CN(C)NC(=O)CCC(=O)O
inactive: all assays above

N#CSCSC#N
active: [2] 74.2 µM
inactive: all other assays above

CC(C)=CC1C(C(=O)OCN2C(=O)C3=C(CCCC3)C2=O)C1(C)C (stereo not given)
inactive: all assays above

CCCCN(CC)c1c([N+](=O)[O-])cc(C(F)(F)F)cc1[N+](=O)[O-]
inactive: all assays above

CCCOCC(=Nc1ccc(Cl)cc1C(F)(F)F)n1ccnc1
inactive: [4] | [5] | [6]
active: [1] 81.8 µM | [2] 21.4 µM | [3] 11.5 µM | [7] 50 µM | [8] 15.8 µM | [9] 66.6 µM | [10] 92.4 µM

C[Si](Cn1cncn1)(c1ccc(F)cc1)c1ccc(F)cc1
active: [2] 63.1 µM | [5] 39.3 µM | [8] 74.4 µM | [9] 73.5 µM | [10] 65.1 µM
inactive: [1] | [3] | [4] | [6] | [7]

Cc1ccn2nc(S(=O)(=O)Nc3c(F)cccc3F)nc2n1
inactive: all assays above

Nc1nc(N)nc(NC2CC2)n1
inactive: all assays above

CCc1cnc(C2=NC(C)(C(C)C)C(=O)N2)c(C(=O)O)c1 (stereo not given)
inactive: all assays above

S=C1NCCN1
active: [8] 0.24 µM
inactive: all other assays above

CSc1nc(NC(C)C)nc(NC(C)C)n1
active: [2] 34.4 µM | [8] 50 µM | [9] 84.9 µM
inactive: all other assays above

CCCCOC(=O)[C@@H](C)Oc1ccc(Oc2ccc(C#N)cc2F)cc1
active: [3] 49.8 µM
inactive: all other assays above

CC(C)[C@H](C(=O)O[C@H](C#N)c1cccc(Oc2ccccc2)c1)c1ccc(Cl)cc1
inactive: all assays above
